DT40 TDP1 CPT – growth inhibition of DT40 Tdp1-/-;hTDP1 cells with camptothecin (screen for TDP1 inhibitors); chicken DT40 Tdp1-/-;hTDP1 cells + 20 nM CPT, ATP luminescence, 48 h; Potency, µM (top dose mostly 46.2 µM), inactives show at the highest dose activity change, negative = growth inhibition, most hits filed as inhibitors; 420,000 compounds, 12% hits; AID 686979; further: nearly all actives have a fitted effect of over 55% in size
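Cell growth measured by CellTiter-Glo luminescence after a minimum 48 h, 37 C compound exposure with 20 nM CPT in Tdp1-knockout DT40 cells stably expressing hTDP1, seeded 400/well; qHTS titration format.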
VP16 counter – counter-screen for ROR gamma inhibitors: Gal4-VP16 reporter. 310,000 compounds, 3.5% hits. Drosophila S2 Gal4-VP16 UAS-luciferase, luminescence, 20 h. Potency, µM (doses to about 53.6 µM), without a hit: at the highest dose activity, negative = inhibition, usual class: inhibitors;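 further: Gal4-VP16 expression switched on by copper sulfate through the metallothionein promoter; nearly all actives have a fitted effect of over 50% in size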
RORgamma inh – inhibitors of mouse ROR gamma transcriptional activity; P51450; Drosophila S2 Gal4-RORgamma UAS-luciferase reporter, 20 h; Potency, µM (doses to about 53.6 µM), for the others: at the top dose activity change, negative = inhibition, hits mostly inhibitors; 310,000 compounds, 5.4% hits; further: nearly all actives have a fitted effect of over 60% in size
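A Gal4/UAS one-hybrid system in insect cells: metallothionein-promoter Gal4–ROR gamma fusion plus Photinus luciferase reporter. Copper sulfate 700 uM final, 20 hr ambient incubation, luminescent detection after 10 min with reagent.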
TDP1 block – blocks human tyrosyl-DNA phosphodiesterase 1; AID 485290; 350,000 compounds, 0.28% hits; recombinant TDP1, AlphaScreen DNA substrate cleavage; Potency, µM (top dose mostly 130 µM), without a hit: top-dose activity change, negative = inhibition, actives largely listed as inhibitors; further: nearly all actives have a fitted effect of over 40% in size
Target sequence (Q9NUW8 whole entry, looked up): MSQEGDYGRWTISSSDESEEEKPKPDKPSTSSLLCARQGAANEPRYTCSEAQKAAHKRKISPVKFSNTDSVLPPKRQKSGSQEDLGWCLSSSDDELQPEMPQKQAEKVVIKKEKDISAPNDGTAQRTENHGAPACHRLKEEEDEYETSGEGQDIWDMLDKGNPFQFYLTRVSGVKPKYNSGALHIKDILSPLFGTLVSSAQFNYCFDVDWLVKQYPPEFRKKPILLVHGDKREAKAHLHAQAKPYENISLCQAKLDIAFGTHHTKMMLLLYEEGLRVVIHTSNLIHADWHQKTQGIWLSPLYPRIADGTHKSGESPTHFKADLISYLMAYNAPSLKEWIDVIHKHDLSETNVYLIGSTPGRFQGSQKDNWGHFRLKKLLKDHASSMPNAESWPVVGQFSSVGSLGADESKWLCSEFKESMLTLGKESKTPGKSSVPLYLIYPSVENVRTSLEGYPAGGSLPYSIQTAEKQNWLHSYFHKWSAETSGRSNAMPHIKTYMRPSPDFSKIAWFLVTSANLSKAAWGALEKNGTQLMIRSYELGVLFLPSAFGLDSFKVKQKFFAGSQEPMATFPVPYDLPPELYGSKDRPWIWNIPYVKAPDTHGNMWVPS
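Tdp1 1 nM final; 15 min RT w/ cpd; substrate 15 nM, 5 min; beads 10 ug/ml, 10 min; AlphaScreen read. Neg ctrl: no enzyme.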
DT40 TDP1 no CPT – qHTS for Inhibitors of human tyrosyl-DNA phosphodiesterase 1 (TDP1): qHTS in cells in absence of CPT | DT40 Tdp1-/- hTDP1 cells, no CPT, ATP luminescence, 48 h | Potency, µM (doses to about 46.2 µM), for the others: at the top dose activity change, negative = growth inhibition, hits mostly inhibitors | 420,000 compounds, 15% hits | AID 686978, 2013; further: nearly all actives have a fitted effect of over 55% in size
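Stably hTDP1-transfected Tdp1-null chicken DT40 cells were treated with library compounds minus camptothecin and grown for at least 48 hr at 37 °C, after which cellular ATP was quantified by luminescence.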
Numbers without * were called inactive; ? = inconclusive; . = no result shown; [ ] = dose if it differs, or a comment. A selection: hits, their analogues and other compounds. The true share with any hit is near 19%. The call rests on the fitted dose curve; in most records, active means well fitted curve in the direction sought with a large enough effect; inconclusive means small, poorly fitted or top-dose-only effect, or another doubt; inactive means no such curve, though single readings can be large; an effect the other way counts as inactive or inconclusive. On the % scale 0 is the no-effect control and ±100 the full control effect; potency means the concentration at half of the fitted maximal effect.

SMILES | DT40 TDP1 CPT | VP16 counter | RORgamma inh | TDP1 block | DT40 TDP1 no CPT
CCOC(=O)Cn1cc(C(=O)c2cccs2)c2ccccc21 | -27% | ? | 2% | 0% | -19%
COc1cccc2cc(C(=O)Oc3ccccc3)c(=O)oc12 | 23% | 10µM* | ? | 3% | 10%
C/C(=N/NC(=O)CSc1nc2ccccc2s1)c1ccncc1 | ? | -15% | 20% | 3% | ?
CCN(C(=O)c1cc2c(=O)n3ccccc3nc2n1C)C1CCCCC1 | ? | -5% | 5% | 5% | ?
CC(=O)Nc1cnc(-c2cccc(C(=O)N3CCOCC3)c2)cn1 | 6% | . | . | . | 7%
N/C(=N\OC(=O)c1ccc(=O)n(Cc2ccc(Cl)cc2)c1)c1ccccn1 | 21µM* | -12% | 4% | -3% | ?
O=C(Nc1ccc(Cl)c(Cl)c1)N1CCC(c2ccccc2)C1 (stereo not given) | ? | . | . | -2% | 21µM*
Cc1c(NC(=S)N/N=C/c2ccc(Br)cc2)c(=O)n(-c2ccccc2)n1C | ? | ? | ? | 9% | -25%
COc1ccc(OC2OC3COC(C)(C)OC3C(O)C2NC(C)=O)cc1 (stereo not given) | 20% | 4% | 16% | -2% | 6%
CCN(CC)c1c([N+](=O)[O-])ncn1C | -6% | 1% | 16% | 4% | 0%
COc1ccc(C)cc1NC(=O)Cc1ccc(NC(=O)N2CCCCc3ccccc32)cc1 | ? | . | . | 7% | ?
CC(C)[C@@H]1C(=O)N(S(C)(=O)=O)[C@H]2CCN(C(=O)/C=C\CN3CCCCC3)[C@@H]12 | 33µM* | 5% | 0% | 10% | ?
Brc1ccc(OCCCN2CCOCC2)cc1 | -21% | 0% | 16% | -5% | ?
Cc1cccc(N2CCN(C(=O)CC(NC(=O)c3ccccc3)c3ccccc3)CC2C)c1 (stereo not given) | ? | -3% | -6%[10 µM] | 0% | 29µM*
COc1ccc(OC)c(CN2CCN(C(=O)c3ccc(S(=O)(=O)N4CCCCCC4)cc3)CC2)c1 | ? | . | . | . | 21µM*
Cc1occc1C(=O)N1CCC2(CCCN(Cc3ccc(F)c(F)c3)C2)C1 (stereo not given) | 15µM* | 4% | -1% | 6% | 16µM*
CC1(C)CCC[C@]2(C)[C@H]3Cc4cc(O)ccc4O[C@]3(C)CC[C@@H]12 | 18µM* | . | . | 5% | ?
COc1ccc2c(c1)CCc1c(C(=O)N3CC4(C)CC3CC(C)(C)C4)noc1-2 (stereo not given) | 16µM* | ? | -40% | 5% | ?
Cc1[nH]n(-c2ccccc2)c(=S)c1C=NCCCN=Cc1c(C)[nH]n(-c2ccccc2)c1=S | ? | 1.8µM* | 0.63µM* | 6% | -17%
CCN(CC)C(=O)Cn1cc(SCC(=O)Nc2ccc(C)cc2)c2ccccc21 | ? | . | . | 8% | 26µM*
CCc1ccc2c(COC(=O)C3CC(=O)N(CCc4ccccc4)C3)cc(=O)oc2c1 (stereo not given) | -20% | . | . | 1% | -9%
CN(CC(=O)Nc1ccccc1Cl)C(=O)COC(=O)/C=C/c1ccccc1 | 12% | . | . | -4% | 8%
O=C(COC(=O)/C=C/c1ccccc1[N+](=O)[O-])NC1CCS(=O)(=O)C1 (stereo not given) | 10% | -17% | 0% | -4% | 2%
COc1ccc(-c2csc(NC(C)c3nc4cc(Cl)c(Cl)cc4n3CCCO)n2)cc1 (stereo not given) | ? | . | . | . | 15µM*
CCC(C(=O)Nc1cc(OC)ccc1OC)n1nc(-c2ccccc2)c2c(c1=O)CCCC2 (stereo not given) | 16µM* | . | . | 5% | 18µM*
SMILES | DT40 TDP1 CPT | VP16 counter | RORgamma inh | TDP1 block | DT40 TDP1 no CPT
CCc1cccc(N2C(=O)CS(=O)(=O)C23C(=O)N(Cc2ccc(F)cc2)c2ccc(C)cc23)c1 (stereo not given) | ? | . | . | 7% | 23µM*
NS(=O)(=O)c1ccc2nc(NC(=O)c3ccc4c(c3)OCCO4)sc2c1 | 17% | -6% | ? | -7% | 16%
O=C(NCCO)C1CCN(S(=O)(=O)c2ccc(F)cc2)CC1 | 3% | -3% | -5% | 4% | 5%
Fc1ccc(NC(=S)N2CCN(c3ccccn3)CC2)cc1Cl | ? | . | . | . | -17%
COc1cccc(N=Nc2c(N)[nH]n3c(=O)cc(-c4ccccc4)nc23)c1 | 9.2µM* | -2% | -19% | 5% | 7.3µM*
CC(=O)Nc1cccc(C(=O)/C=C/c2cccs2)c1 | ? | -15% | 4% | 4% | 21µM*
COCc1cc(C)nc(OCC(=O)N/N=C/c2ccc(O)cc2)c1C#N | -17% | -1% | 13% | 8% | -2%
CC(C)(C)c1ccc(C(=O)O/N=C(\N)c2ccccc2)cc1 | ? | 6.3µM* | 1.1µM* | . | 13µM*
COc1ccc(/C=N/NC(=O)c2cccnc2)cc1CSc1nc2ccccc2s1 | 3.7µM* | 20µM* | ? | 4% | 2.9µM*
O=C(NCc1ccc(F)cc1)c1cc(C2CCCN(C(=O)c3ccccn3)C2)on1 (stereo not given) | -21% | . | . | . | -6%
C=CCn1c(Cc2ccccc2)nc2c(cnn2-c2ccccc2)c1=O | ? | -1% | 31% | . | 23µM*
CN(N=O)c1ccc(/C=C2\C=Cc3ccccc32)cc1 | 2% | . | . | . | -28%
CC1CCN(Cc2ccc(-c3nnn(CC(=O)Nc4ccccc4Cl)n3)cc2)CC1 | 16µM* | 10% | 29% | -2% | 21µM*
O=S1(=O)CC(N2CC=CC2)CN1Cc1cn(Cc2ccccc2)nn1 (stereo not given) | 12% | . | . | . | 3%
COc1ccc(CCNC(=O)c2cc3ccccc3oc2=O)cc1 | 10% | -9% | -6% | . | 3%
CO[C@]1(NC(=O)C(C(=O)O)c2ccc(O)cc2)C(=O)N2C(C(=O)O)=C(CSc3nnnn3C)COC21 (stereo not given in full) | -13% | 7% | 8% | -13% | -9%
Cc1ccc(S(=O)(=O)N2CCN(C(=O)CSc3nccn3C)CC2)cc1 | -4% | 3% | 0% | -1% | -29%
O=C(Nc1ccc(OC(F)(F)F)cc1)c1ccc(S(=O)(=O)N2CCOCC2)o1 | ? | 17% | ? | 9% | 16µM*
O=C(/C=C/c1ccc(F)cc1)NC(=S)N1CCOCC1 | -25% | 3% | 8% | 8% | ?
CN(Cc1c(C(=O)N/N=C/c2cccs2)nnn1-c1nonc1N)c1ccccc1 | 16% | ? | 5.6µM* | 4% | 18%
CCOC(=O)c1cccc(NC(=O)c2cc3sccc3n2Cc2ccc(Cl)cc2)c1 | ? | . | . | 1% | 18µM*
Cc1cc[n+](CC(=O)c2ccc(F)cc2)cc1 | -1% | . | . | . | -10%
CC(C)CN(CC(C)C)C(=S)Nc1ccc(Cl)cc1 | -1% | 20µM* | 4µM* | -3% | ?
Cc1ccc(S(=O)(=O)N(C)C)cc1NC(=O)COC(=O)C1CCCC1 | -10% | . | . | -1% | -21%
O=C(Nc1ccccc1)N1CCc2ccccc21 | ? | -4% | -14% | -5% | ?
